USP8 block: inhibitors of human USP8 deubiquitinase; purified USP8, Ub-rhodamine cleavage fluorescence, 30 min; AID 1645853, 2021; Ubiquitin carboxyl-terminal hydrolase 8 (Homo sapiens), P40818; inhibition, % at 20 µM; 47,000 compounds, 4.2% hits
USP30 block: inhibitors of human USP30 deubiquitinase. inhibition, % at 25 µM. purified USP30, Ub-rhodamine cleavage fluorescence. Ubiquitin carboxyl-terminal hydrolase 30 (Homo sapiens), Q70CQ3. 47,000 compounds, 5.3% hits. AID 1645860, 2021
USP28 block: inhibitors of human USP28 deubiquitinase; inhibition, % at 25 µM; 47,000 compounds, 3% hits; Ubiquitin carboxyl-terminal hydrolase 28 (Homo sapiens), Q96RU2; purified USP28, Ub-rhodamine cleavage fluorescence, 30 min
USP17 block: inhibitors of human USP17 deubiquitinase; Ubiquitin carboxyl-terminal hydrolase 17-like protein 5 (Homo sapiens), A8MUK1; inhibition, % at 50 µM; purified USP17, Ub-rhodamine cleavage fluorescence, 3 h; 47,000 compounds, 6.5% hits
Target sequence (A8MUK1 whole entry, looked up): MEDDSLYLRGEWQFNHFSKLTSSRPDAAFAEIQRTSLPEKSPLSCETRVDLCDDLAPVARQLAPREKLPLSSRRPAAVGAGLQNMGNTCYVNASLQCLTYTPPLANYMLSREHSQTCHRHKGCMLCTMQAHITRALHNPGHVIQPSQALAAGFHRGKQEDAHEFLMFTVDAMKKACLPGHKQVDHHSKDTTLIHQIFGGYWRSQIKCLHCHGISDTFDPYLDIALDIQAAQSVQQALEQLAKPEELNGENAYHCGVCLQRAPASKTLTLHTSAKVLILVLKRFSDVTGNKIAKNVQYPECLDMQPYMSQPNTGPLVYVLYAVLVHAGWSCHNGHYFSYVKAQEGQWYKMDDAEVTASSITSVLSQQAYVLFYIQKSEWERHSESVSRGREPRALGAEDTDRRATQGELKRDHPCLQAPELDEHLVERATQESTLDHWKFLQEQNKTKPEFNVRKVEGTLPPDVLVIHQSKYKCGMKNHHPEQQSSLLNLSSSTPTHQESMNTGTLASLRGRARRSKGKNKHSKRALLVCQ
USP10 block: inhibitors of human USP10 deubiquitinase; 47,000 compounds, 1.1% hits; inhibition, % at 20 µM; purified USP10, Ub-rhodamine fluorescence, 60 min; Ubiquitin carboxyl-terminal hydrolase 10 (Homo sapiens), Q14694
* marks the source's active call; other numbers are inactive results; i = inactive; / = no result shown. Shown are actives, neighbours in structure and some others; about 13% of the full set was active somewhere. Cut-off read from the data, not from the text of the source: active = inhibition above about 30%; inactive = the rest.

SMILES	USP8 block	USP30 block	USP28 block	USP17 block	USP10 block
O=c1[nH]c(-c2ccccn2)nc2c1CCN(Cc1cnn(-c3ccccc3)c1)C2	-259	19	-12	55*	-2
COc1ccc(-c2nnc(SCc3ccc(C#N)cc3)o2)cc1	0	46*	1	0	6
C1CNCC(CCc2nc(N3CCCC3)nc3c2CNCC3)C1 (stereo unspecified)	-46	25	31*	-8	-3
Nc1c(-c2ccccn2)nsc1C(=O)N1CCN(c2ccc(F)cc2)CC1	14	36*	6	24	9
O=C1COc2ccc(C(=O)Nc3cccc4ncccc34)cc2N1	-8	-126	15	37*	-4
Cc1ccc(NC(=O)C(C)Nc2nc(Nc3ccccc3)nc(Nc3ccccc3)n2)cc1 (stereo unspecified)	-64	45*	7	20	13
CCCN1CCN(C(=O)CN2Cc3ccccc3C2=O)CC1	-1	16	2	15	0
CCNC(=O)N1C[C@@H]2OCC(=O)N(Cc3ccccc3)[C@@H]2C1	14	6	5	3	0
Cc1cccc(C(=O)N2CCc3cc(-c4nc(NC(=O)CN5CCCC5)sc4C)ccc32)c1	9	-15	11	45*	3
Cc1cc(NC(=O)Cn2c(=O)n(CCCC(=O)NC3CCCC3)c(=O)c3cc(Cl)ccc32)n[nH]1	-2	0	-6	-6	0
CCCCNC(=O)c1cc2cn(C3CC3)cc2s1	78*	-128	-21	41*	-4
COc1ccc(-n2cc(C(=O)NCCc3ccc(F)cc3)nn2)cc1	37*	29	7	17	17
Cc1nn(C)c(NC(=O)Nc2ccccc2F)c1C1=CCCCC1	2	34*	5	24	-1
Cc1nn(-c2ccc3nncn3n2)c2c1C(c1ccc(C(C)C)cc1)CC(=O)N2 (stereo unspecified)	17	45*	16	19	0
COc1cc(/C=C/C(=O)O)ccc1O	5	7	-4	-2	0
O=C(COc1ncnc2sccc12)Nc1ccc2c(c1)OCCO2	12	-2	16	6	-10
COc1cccc(-c2cc(CNC(=O)Cc3ccccc3)no2)c1	0	0	17	3	5
Cc1noc(-c2ccc(CSc3nc4ccccc4o3)cc2)n1	-4	-8	6	-1	2
Cc1ccccc1NC(=O)C(C)c1c(C)n[nH]c1C (stereo unspecified)	1	15	4	5	0
NC(=O)C1(c2cnccn2)CCCN1Cc1cc2ccccc2o1 (stereo unspecified)	-1	-20	-16	3	0
COc1ccc(NC(=O)c2ccco2)cc1NC(=O)COc1ccc(Cl)cc1Cl	43*	-5	0	-2	1
COc1ccc2c(CNCCc3ccccc3)c(C(=O)O)n(Cc3ccc(F)cc3Cl)c2c1	0	30*	21	-10	13
Cc1cccc(CO[C@H]2CN(Cc3cc(C)on3)[C@@H]3CCCO[C@H]23)n1	-126	-11	-4	-22	1
O=c1[nH]c2c(cc1CNc1ccc(Oc3ccccc3)cc1)c(-c1ccc(F)cc1)nn2-c1ccccc1	77*	-146	-31	27	63*
Cc1ccc(CNC(=O)c2ccc3c(c2)sc2nc(-c4ccc(C)cc4)cn23)cc1	0	-24	-10	-9	4
SMILES	USP8 block	USP30 block	USP28 block	USP17 block	USP10 block
O=C(c1ccncc1)N1CCC(c2c[nH]c3ccccc23)(c2c[nH]c3ccccc23)CC1	-13	4	6	47*	-2
COC(=O)c1ccccc1NC(=O)C(C)n1nc(-c2ccccc2)c2cc(Cl)ccc21 (stereo unspecified)	0	-25	-14	-3	3
Cc1cc(C)cc(NC(=O)C2CC(=O)Nc3nc4ccccc4n32)c1 (stereo unspecified)	46*	5	-4	-2	40*
Cc1cccc(C(=O)OCC(=O)Nc2ccc3[nH]c(=O)[nH]c3c2)c1C	-62	52*	40*	40*	17
Cc1csc2nc(COC(=O)c3cccc(NC(=O)C(C)(C)C)c3)cc(=O)n12	-3	-20	-3	1	-2
COc1ccc(-c2cc3n(C)c(C)c(CCC(=O)NCc4ccc(F)cc4)c(=O)n3n2)cc1	6	54*	17	66*	-1
O=C(COc1ccc(-c2ccccc2)cc1)N1CCN(C(=O)c2ccco2)CC1	-19	31*	-6	20	-1
Cc1ccc(C(=O)N2CCc3cc(-c4csc(NC(=O)CN(C)C5CCCCC5)n4)ccc32)cc1	58*	-15	12	23	-4
CC1Cc2cc(C(=O)NCc3ccc4c(c3)OCCCO4)ccc2O1 (stereo unspecified)	2	4	1	7	-1
NC(=O)c1ccc(NC(=O)Cc2cc(-c3ccc(F)cc3)on2)cc1	-8	-41	-8	39*	-4
CCN1CCN(c2nc3ncn(CC(=O)NC(C)C)c(=O)c3s2)CC1	1	-1	-1	1	1
CC(C)(C)c1cc(C(=O)N2CCC(C3Nc4ccccc4S(=O)(=O)N3)CC2)n[nH]1 (stereo unspecified)	7	12	10	0	0
CSc1ccc(CNC(=O)Cc2c(C)n[nH]c2C)cc1	17	34*	8	15	2
CC(=O)N1CC(C(=O)NCc2ccc3c(c2)OCO3)C1	-16	28	9	2	6
CCc1cc(C2CCCN2C(=O)c2cc(-c3ccc(OC)cc3)no2)on1 (stereo unspecified)	6	6	3	0	1
CSc1nc2ncn(CC(=O)Nc3cccc(Cl)c3)c(=O)c2s1	33*	17	1	60*	0
COc1ccc(CNC(=O)c2noc(C)c2CN2CCOCC2)c(OC)c1	5	0	-2	-1	-1
COc1ccc(-c2oc3ncnc(NCc4ccco4)c3c2-c2ccc(OC)cc2)cc1	23	14	10	30*	4
O=C(Nc1ccc2c(c1)OCCCO2)c1cc(S(=O)(=O)N2CCCCC2)ccc1N1CCCC1	9	78*	30	68*	15
CCc1ccc(OC(C)C(=O)Nc2ccc3nsnc3c2)cc1 (stereo unspecified)	66*	6	21	25	3
C[C@@H]1C(=O)OC2[C@H](O)C34[C@H]5C[C@@H](C(C)(C)C)C36[C@@H](OC(=O)[C@@H]6O)O[C@@]4(C(=O)O5)[C@]21O (stereo partly specified)	0	19	6	8	3
Cc1nn(Cc2ccccc2)c2sc(C(=O)Nc3nc4ccccc4[nH]3)cc12	84*	44*	27	67*	20
N#Cc1cccc(C(=O)Nc2ccc3c(N4CCCC4)ncnc3c2)c1	0	9	-1	1	-2
CN(C)S(=O)(=O)c1ccc2nc(NC(=O)c3ccc4ccccc4n3)sc2c1	13	16	5	9	4
